Records with an inconclusive call do not appear. The source made the active and inactive calls. Calls follow the shape of the dose curve; as a rule, active = well fitted inhibition curve with a large enough effect; inconclusive = small, poorly fitted or top-dose-only effect, or effect the other way; inactive = flat fitted curve, though single readings scatter.
target: Ubiquitin carboxyl-terminal hydrolase 2 (Homo sapiens) (UniProt O75604); experiment: Confirmation Assay for Inhibitors of Ubiquitin-specific Protease USP2a Using CHOP2 as the Reporter; conditions: USP2 core, Ub-CHOP2 coupled reporter fluorescence; series mostly up to 38.3 µM; activity change, negative = inhibition: at the top concentration; also: nearly all actives have a fitted effect of over 55% in size;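 as to activity change, negative = inhibition: plate controls were DMSO wells for no effect and full inhibition by NEM control for full effect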
Sequence (O75604 whole entry, looked up): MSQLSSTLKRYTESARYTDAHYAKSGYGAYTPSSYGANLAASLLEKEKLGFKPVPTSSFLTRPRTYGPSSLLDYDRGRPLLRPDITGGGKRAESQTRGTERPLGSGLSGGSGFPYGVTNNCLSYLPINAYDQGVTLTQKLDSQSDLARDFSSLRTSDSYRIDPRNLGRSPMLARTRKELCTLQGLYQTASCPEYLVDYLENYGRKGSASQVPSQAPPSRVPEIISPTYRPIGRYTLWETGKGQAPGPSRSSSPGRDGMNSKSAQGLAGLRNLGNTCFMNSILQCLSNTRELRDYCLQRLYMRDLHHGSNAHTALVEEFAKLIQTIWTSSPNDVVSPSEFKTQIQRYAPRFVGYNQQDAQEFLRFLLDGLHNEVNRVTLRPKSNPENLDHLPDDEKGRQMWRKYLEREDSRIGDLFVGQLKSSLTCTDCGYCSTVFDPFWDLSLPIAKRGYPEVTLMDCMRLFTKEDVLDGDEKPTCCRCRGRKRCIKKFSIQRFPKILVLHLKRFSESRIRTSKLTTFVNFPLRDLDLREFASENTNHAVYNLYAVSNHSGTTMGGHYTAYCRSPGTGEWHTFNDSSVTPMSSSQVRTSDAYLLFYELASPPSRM
In short: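 Ub-CHOP2 cleavage coupled to reporter activation was read by fluorescence after 60 min at RT, with 25 nM final Ub-CHOP2 and substrate. Enzyme (10 nM final USP2 core) first sat 30 min with compound; data were normalized to NEM and fitted to concentration-response curves.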
Potency is read from the fitted curve at half-maximal effect.

| SMILES | activity change, negative = inhibition | Potency |
| --- | --- | --- |
| CCCC(=O)Nc1ccc(N2CCN(C(=O)c3cc4ccccc4o3)CC2)cc1 | 4.98% (inactive) | – |
| COc1cc(NC(=O)COC(=O)CSc2ccccc2F)c(C)cc1[N+](=O)[O-] | -2.68% (inactive) | – |
| O=C(Nc1cccc(-c2nn[nH]n2)c1)c1ccc(Br)s1 | – | 5.21 µM (active) |
| O=C(Nc1cnn(Cc2ccccc2)c1)c1nc2ncccn2n1 | -1.86% (inactive) | – |
| CNc1cccccc1=S | 1.21% (inactive) | – |
| COc1ccc(C(=O)COC(=O)c2ccccc2O)c(OC)c1 | -16.9% (inactive) | – |
| CS(=O)(=O)c1nc(-c2ccc(Br)cc2)cc(-c2ccccc2)c1C#N | -2.62% (inactive) | – |
| Cc1ccc(S(=O)(=O)N2[C@@H](c3ccc(C(C)(C)C)cc3)C(C(=O)O)=CC[C@H]2c2ccc(Cl)cc2)cc1 | – | 14.7 µM (active) |
| CN(c1ccccc1)S(=O)(=O)c1ccc(Cl)c(C(=O)NCCc2c[nH]c3ccccc23)c1 | -0.219% (inactive) | – |
| O=S(=O)(c1cc(Cl)ccc1Cl)N1CCNCC1 | -2.36% (inactive) | – |
| O=C(C[n+]1cccc(C(=O)N/N=C/c2ccc(Br)cc2)c1)c1ccccc1 | -1.53% (inactive) | – |
| COc1cc(C(c2c(C)[nH][nH]c2=O)c2c(C)[nH][nH]c2=O)ccc1OCc1ccc([N+](=O)[O-])cc1 | -7.1% (inactive) | – |
| C=CCSC1=N/C(=C\C=C\c2ccco2)C(=O)S1 | -9.76% (inactive) | – |
| CCC(C)(C(=O)NC1CCCCC1)N(C(=O)C1CCC(=O)N1)c1ccccc1 (stereo not given) | -1.54% (inactive) | – |
| COc1ccc2[nH]c(=O)c(CN(Cc3ccco3)Cc3nnnn3Cc3ccccc3)cc2c1 | -0.234% (inactive) | – |
| COc1ccccc1N1CCN(c2cc(C)nc3nc(C)nn23)CC1 | 0.0596% (inactive) | – |
| O=[N+]([O-])c1ccc(Sc2nnnn2-c2ccccc2)c(Cl)c1 | 0.576% (inactive) | – |
| COc1ccc(-c2noc(CSc3nnc(Cc4ccccc4)n3-c3ccc(Cl)cc3)n2)cc1 | 1.21% (inactive) | – |
| Cc1ccc(Nc2nc(N)nc(CN3CCN(C(=O)c4ccco4)CC3)n2)cc1Cl | -2.65% (inactive) | – |
| CN1CCN(CCC(=O)N/N=C/c2cc([N+](=O)[O-])ccc2O)CC1 | -3.37% (inactive) | – |

| SMILES | activity change, negative = inhibition | Potency |
| --- | --- | --- |
| O=C(CCNc1cccc(Cl)c1)c1ccco1 | -4.03% (inactive) | – |
| O=C(C[n+]1ccc(-c2cc(C(=O)Nc3cccc(C(F)(F)F)c3)c3ccccc3n2)cc1)c1cccc([N+](=O)[O-])c1 | -8.79% (inactive) | – |
| CCn1c(SCC(=O)NCCc2ccccc2)nnc1-c1cccs1 | -0.464% (inactive) | – |
| CC(=O)N1c2c(cc(Br)cc2S(=O)(=O)NCc2cccnc2)CC1C (stereo not given) | 2.31% (inactive) | – |
| CC[C@]12c3[nH]c4cc(-c5ccco5)ccc4c3CCN1C(=O)[C@@H](CC(=O)NC/C=C(\C)CCC=C(C)C)C[C@@H]2C(=O)N1CCN(C(=O)C2CC2)CC1 | -2.16% (inactive) | – |
| Cc1noc(C)c1NC(=O)Nc1ccc2c(c1)C(=O)N([C@H](C)CO)C[C@H](C)[C@@H](CN(C)S(=O)(=O)c1ccccc1)O2 | -1.29% (inactive) | – |
| CCc1cc2c(=O)c(-c3nc4ccccc4n3C)coc2c(CN2CCCCC2C)c1O (stereo not given) | 0.458% (inactive) | – |
| Cc1ccc(C2=NC(=O)/C(=C/c3cc(O)c(O)c(Br)c3)S2)cc1 | – | 7.36 µM (active) |
| Cc1nc2n(n1)CC(O)CS2 (stereo not given) | 4.62% (inactive) | – |
| O=C(O)C(Cc1ccccc1)N1C(=O)/C(=C/C=C/c2ccco2)SC1=S (stereo not given) | – | 7.36 µM (active) |
| Nc1ccc2nc(-c3ccc(N)c(Cl)c3)[nH]c2c1 | -0.728% (inactive) | – |
| CCC(C(=O)Nc1nnc(-c2ccco2)s1)c1ccccc1 (stereo not given) | 2.92% (inactive) | – |
| CCn1c(COc2ccc(C)cc2)nnc1SCC(=O)Nc1ccc2c(c1)OCCO2 | -3.89% (inactive) | – |
| CCCCC(CC)CN=C(N)NC(N)=NCCCCCCN=C(N)NC(N)=NCC(CC)CCCC (stereo not given) | – | 4.65 µM (active) |
| COc1ccc(NC(=O)CSc2nnc(-c3ccccc3Cl)n2Cc2ccco2)c(OC)c1 | 0.298% (inactive) | – |
| COc1cc(C(=O)OC2CCCCC2=O)cc(OC)c1C (stereo not given) | – | 11.7 µM (active) |
| Cc1ccc(C(=O)CSc2nnc(CNc3nc(-c4ccccc4)cs3)n2C)cc1 | -6.56% (inactive) | – |
| CCC(=O)c1ccc(OCC(=O)NC2CCN(Cc3ccccc3)CC2)cc1 | 1.54% (inactive) | – |
| Cn1c2ccccc2c2nnc(SC3CCOC3=O)nc21 (stereo not given) | 1.63% (inactive) | – |
| O=C(CNC(=O)C1CCCCC1)NC1=NCCS1 | -0.749% (inactive) | – |
